Drawing on PubChem BioAssay AID1619 (SRMLSC, 2009), this text covers inhibition for 101 compounds.

SMILES strings stand for the structures. Hit rate of the full screen: of about 220,000 compounds, about 830 (0.38%) were called active.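 The calls were made as follows: active = compound inhibiting the enzyme by more than half at any dose during confirmatory dose-response retesting; inconclusive = strong single-dose inhibitors picked by rank but not retested; inactive = the rest.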 These entries were drawn from the full list. Potency and affinity values are given separately.

The term inhibition denotes the drop in the measured response relative to a control, in per cent.

Sequence of Leucine aminopeptidase (Plasmodium falciparum (isolate 3D7)) (Q8IL11 whole entry, looked up): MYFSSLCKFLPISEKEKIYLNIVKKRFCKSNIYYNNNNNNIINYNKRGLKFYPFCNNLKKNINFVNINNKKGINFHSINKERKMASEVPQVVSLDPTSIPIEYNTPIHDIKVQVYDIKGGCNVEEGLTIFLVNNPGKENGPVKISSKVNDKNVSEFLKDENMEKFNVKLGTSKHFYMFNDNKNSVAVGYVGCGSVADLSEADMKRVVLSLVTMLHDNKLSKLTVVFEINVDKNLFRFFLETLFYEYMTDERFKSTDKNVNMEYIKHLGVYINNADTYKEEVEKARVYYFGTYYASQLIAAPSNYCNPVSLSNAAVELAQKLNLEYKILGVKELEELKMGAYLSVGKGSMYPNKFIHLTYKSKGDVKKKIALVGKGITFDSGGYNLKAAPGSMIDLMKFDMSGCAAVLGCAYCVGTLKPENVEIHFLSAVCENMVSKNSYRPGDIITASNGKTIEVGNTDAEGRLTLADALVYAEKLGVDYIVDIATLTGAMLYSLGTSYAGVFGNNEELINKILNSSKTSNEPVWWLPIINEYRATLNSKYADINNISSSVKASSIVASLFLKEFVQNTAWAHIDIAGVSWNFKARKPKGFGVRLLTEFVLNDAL

This assay addresses Leucine aminopeptidase (Plasmodium falciparum (isolate 3D7)) (UniProt Q8IL11). Description: P. falciparum M17LAP inhibitors, primary screen, biochemical, fluorogenic H-Leu-NHMec substrate, 1536-well (AID 1619).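 Also: plate controls were full reaction with DMSO carrier for no effect and no enzyme background for full effect.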 The note with it: recombinant M17LAP, H-Leu-NHMec fluorogenic kinetic assay; at 30 µM; active compounds read high.
Consider `Cc1ccc(N(C(C)C(=O)O)S(=O)(=O)c2c(C)[nH]c(=O)[nH]c2=O)cc1` (stereo unspecified), for which the inhibition was 3.87% (inactive).

In the case of `c1ccc(Cn2nnc3c(N4CCc5ccccc54)ncnc32)cc1`, the inhibition was -4.35% (inactive).

As to `CCCNC(=O)NS(=O)(=O)c1cnccc1Sc1ccc(Cl)c(Cl)c1`, the inhibition is 9.08% (inactive).

On to `Cc1ccc(NC(=O)Cn2cccc2C2=NC(c3ccccc3)CO2)cc1C` (stereo unspecified), for which the inhibition was -6.31% (inactive).

In the case of `COC(=O)CSc1nc2cc3c(cc2cc1C)OCO3`, the inhibition was -14.1% (inactive).

As for `Cc1c(Br)ccc(NC(=O)CCN2C(=O)C3C4CCC(C4)C3C2=O)c1C` (stereo unspecified), the inhibition was 15.8% (inactive).

Consider `Cc1cc(NC(=O)CCN2C(=O)C3C4CCC(C4)C3C2=O)cc(C)c1Br` (stereo unspecified), for which the inhibition is 3.99% (inactive).

Turning to `O=C(NCc1ccccn1)C(=O)N/N=C/c1ccc2c(c1)OCO2`, the inhibition is 9.75% (inactive).

Turning to `Nc1nc2c(s1)CC(c1ccccc1)CC2` (stereo unspecified), the inhibition was 18.1% (inactive).

`Nc1nc2c(s1)C(=O)CCC2`: the inhibition was 12.6% (inactive).

For the compound `COc1ccc(C2CC(=O)c3sc(NC(C)=O)nc3C2)cc1` (stereo unspecified), the inhibition is -0.56% (inactive).

For the compound `COc1ccc(Nc2ncc3c(n2)CC(c2ccc(OC)cc2)CC3=O)cc1` (stereo unspecified), the inhibition was 0.52% (inactive).

As to `Nc1nc(SCC(=O)Nc2ccc3c(c2)OCO3)n[nH]1`, the inhibition is 4.7% (inactive).

Turning to `CCCC(=O)Nc1nnc(SCC(=O)Nc2ccc3c(c2)OCCO3)s1`, the inhibition was -3.46% (inactive).

On to `CC(C)C(=O)Nc1nnc(SCC(=O)Nc2ccc3c(c2)OCO3)s1`, for which the inhibition was 14.7% (inactive).

Consider `Cc1cc(=O)[nH]c(SCC(=O)Nc2ccc3c(c2)OCCO3)n1`, for which the inhibition is 36.2% (inactive).

On to `CCc1c(C)nc(SCC(=O)Nc2ccc(Br)cc2)[nH]c1=O`, for which the inhibition was 19.5% (inactive).

Regarding `CC(C)c1nc(SCC(=O)Nc2ccc3c(c2)OCCO3)n[nH]1`, the inhibition is 20.1% (inactive).

For the compound `O=C(CSc1ncn(-c2ccccc2)n1)Nc1ccc2c(c1)OCCO2`, the inhibition was 27.7% (inactive).

Take `Cc1csc(SCC(=O)Nc2ccc3c(c2)OCCO3)n1`: the inhibition is -1.69% (inactive).

For `CCc1nc(SCC(=O)N2CCN(c3ccccc3)CC2)c2c(=O)n(C)c(=O)n(C)c2n1`, the inhibition was 3.46% (inactive).

For the compound `O=C(Nc1ccc(S(=O)(=O)NCc2ccco2)cc1)C1CCCCC1`, the inhibition was 2.33% (inactive).

In the case of `CC(=O)c1sc(NC(=O)CCOc2ccccc2)nc1C`, the inhibition is -0.71% (inactive).

Regarding `CCN1CCN(C(=O)CN(C)S(=O)(=O)c2ccc(Cl)cc2)CC1`, the inhibition is -6.75% (inactive).

As for `CC(C)CNC(=O)C1CCN(c2ccc(S(=O)(=O)N3CCOCC3)cc2)CC1`, the inhibition is -3.46% (inactive).

As for `CSc1nc(Cc2ccccc2)nc2ccccc12`, the inhibition is 0.06% (inactive).

On to `COc1ccc2c(c1)c(C(=O)N/N=C/c1ccc(OC)c(OC)c1)c(C)n2C`, for which the inhibition was -4.74% (inactive).

For the compound `COc1ccc2c(c1)c(C(=O)N/N=C/c1cccc(O)c1)c(C)n2C`, the inhibition was 11.1% (inactive).

Turning to `COCCNC(=O)CN(c1ccccc1OC)S(C)(=O)=O`, the inhibition was 6.69% (inactive).

Turning to `CC(=O)Nc1ccc(NC(=O)/C=C/c2ccccc2)cc1`, the inhibition is -5.95% (inactive).

Turning to `COc1cccc(OCCCCN2CC(C)OC(C)C2)c1` (stereo unspecified), the inhibition was 8.69% (inactive).

With `CSc1nc2cc(Cl)ccc2s1`, the inhibition is -8.15% (inactive).

Turning to `O=C1OCCC1Sc1nc2cc(Cl)ccc2s1` (stereo unspecified), the inhibition was 11.7% (inactive).

Consider `Cc1cc(C(F)(F)F)nc(SCC(=O)NC2CC3CCC2C3)n1` (stereo unspecified), for which the inhibition is 4.48% (inactive).

Regarding `CC(Nc1ccc(Br)cc1)C(=O)N/N=C/c1ccccc1OCc1ccccc1` (stereo unspecified), the inhibition is -9.93% (inactive).

As to `COc1cccc(/C=N/NC(=S)Nc2cccc(C(=O)O)c2)c1O`, the inhibition was 44.2% (inactive).

Take `Cc1ccccc1NC(C)C(=O)N/N=C/c1ccccc1OCc1cccc(Br)c1` (stereo unspecified): the inhibition is -0.47% (inactive).

As for `O=C(N/N=C/c1ccncc1)c1ccc(COc2cccc3cccnc23)cc1`, the inhibition was 8.86% (inactive).

Take `COc1ccc(NC(C)C(=O)N/N=C/c2ccccc2OCc2cccc(Br)c2)cc1` (stereo unspecified): the inhibition is 3.79% (inactive).

In the case of `O=C(N/N=C/c1cccc(O)c1)c1ccc(COc2cccc3cccnc23)cc1`, the inhibition was 3.53% (inactive).

On to `CC1(C)CC2CC(C)(CN2/C=C2/CCCCC2=O)C1` (stereo unspecified), for which the inhibition is 16.8% (inactive).

As to `CCC1S/C(=N/N=C/c2ccco2)N(c2ccc(F)cc2)C1=O` (stereo unspecified), the inhibition is 5.93% (inactive).

Take `O=[N+]([O-])c1cccc2ccc(/C=C/c3ccc(C(F)(F)F)cc3)nc12`: the inhibition is 5.36% (inactive).

With `Cc1cc(N=Cc2c(O)n(-c3ccc(C)c(C)c3)c(=O)c3ccccc23)no1`, the inhibition is -34.1% (inactive).

Regarding `COc1ccc(OCC(=O)OC(C)CN2CCOCC2)cc1` (stereo unspecified), the inhibition was 4.55% (inactive).

For the compound `COc1cccc(CC(=O)n2nc(N)c3cc4ccc(OC)cc4nc32)c1`, the inhibition is -8.98% (inactive).

For the compound `O=C(CCC(=O)N1CCN(S(=O)(=O)c2ccc(Cl)cc2)CC1)Nc1ccc2ccccc2c1`, the inhibition was -4.1% (inactive).

Take `CCc1ccc(C2NC(=S)NC3=C2C(=O)CC(C)(C)C3)cc1` (stereo unspecified): the inhibition is -1.26% (inactive).

For the compound `CCOC(=O)c1c(C)[nH]c(C(=O)/C(C#N)=C/c2ccc(OC)c(OC)c2)c1C`, the inhibition was 9.47% (inactive).

As for `CC(C)NC(=O)COC(=O)c1ccc(S(=O)(=O)N2CCCC2)cc1`, the inhibition was -2.13% (inactive).

Take `CCCS(=O)(=O)N1CCN(S(=O)(=O)c2ccccc2)CC1`: the inhibition was -6.24% (inactive).

Consider `O=C(CCC(=O)N(CC(=O)NC1CCCCC1)c1ccc2c(c1)OCCO2)Nc1ccccn1`, for which the inhibition was 9.63% (inactive).

Regarding `O=C(CSc1nnc(Nc2ccccc2F)s1)c1cc2ccccc2o1`, the inhibition was 32.5% (inactive).

Regarding `COc1ccc(Nc2nnc(SCC(=O)c3cc4ccccc4o3)s2)cc1`, the inhibition is 4.36% (inactive).

On to `O=S(=O)(c1ccccc1)N1CCN(c2nc(-c3cccs3)nc3ccccc23)CC1`, for which the inhibition was 4.27% (inactive).

`CC(C)CC(NC(=O)c1cccs1)c1nnc(SCc2ccc(Cl)c(Cl)c2)n1C` (stereo unspecified): the inhibition was 4.91% (inactive).

As for `C/C=C/C(=O)OCC(=O)Nc1ccc(SC(F)F)cc1`, the inhibition is -1.79% (inactive).

For `Cc1nn(-c2ccccc2)c(N2CCCC2)c1/C=C1\N=C(c2ccccc2)OC1=O`, the inhibition is 2.36% (inactive).

In the case of `O=C(O)C1CCCCC1C(=O)Nc1ccc(F)cc1F` (stereo unspecified), the inhibition was 41.3% (inactive).

On to `O=C(O)C1CCCCC1C(=O)Nc1ccccc1Cl` (stereo unspecified), for which the inhibition is 43.9% (inactive).

As to `O=C(O)C1CCCCC1C(=O)Nc1cccc2ccccc12` (stereo unspecified), the inhibition was 39.5% (inactive).

As to `O=C(CCC(=O)Nc1ccc(Cl)cc1Cl)NNC(=O)[C@@H]1CCCC[C@@H]1C(=O)O`, the inhibition is -2.95% (inactive).

Regarding `Cc1ccc(F)c(NC(=O)C2CCCCC2C(=O)O)c1` (stereo unspecified), the inhibition was 4.08% (inactive).

As to `O=C(O)C1CC=CCC1C(=O)Nc1ccccc1C(=O)N1CCN(c2ccc(Cl)cc2)CC1` (stereo unspecified), the inhibition is 56.6% (inactive).

As for `COC(=O)c1ccccc1NC(=O)C1CC=CCC1C(=O)O` (stereo unspecified), the inhibition was 29.7% (inactive).

With `Cc1ccc(Cl)cc1NC(=O)C1CCCCC1C(=O)O` (stereo unspecified), the inhibition was 10.3% (inactive).

`COc1ccc(C(=O)Nc2cccc(-c3nc4ncccc4o3)c2C)cc1OC`: the inhibition is 2.86% (inactive).

Consider `COc1ccc(Cn2c(CCC(=O)Nc3ccc(C)cc3)nc3cccnc32)cc1`, for which the inhibition is -4.5% (inactive).

As to `CCOC(=O)C(C(=O)OCC)C1CS(=O)(=O)CC1C(C(=O)OCC)C(=O)OCC` (stereo unspecified), the inhibition is 17% (inactive).

For the compound `COc1ccc(CCNC(=O)CC2Nc3ccccc3NC2=O)cc1` (stereo unspecified), the inhibition was 3.68% (inactive).

`COc1ccccc1NC(=O)NCc1ccco1`: the inhibition is 4.76% (inactive).

With `Cc1cc(=O)[nH]c(SCC(=O)Nc2ccc(Br)cn2)n1`, the inhibition was 19.5% (inactive).

Regarding `O=C(NNC(=O)[C@H]1CC=CC[C@H]1C(=O)O)c1ccc(Cl)cc1Cl`, the inhibition was 0.37% (inactive).

Consider `O=C(CNC1CC1)Nc1cc(C(F)(F)F)ccc1Cl`, for which the inhibition was 1.31% (inactive).

With `O=C(O)C1=C(C(=O)Nc2cc(C(F)(F)F)ccc2Cl)CCCC1`, the inhibition was 8.32% (inactive).

As for `O=C(O)C1CC=CCC1C(=O)NNc1c(Cl)cc(Cl)cc1Cl` (stereo unspecified), the inhibition is 3.9% (inactive).

As to `CCOC(=O)c1cnc2c(OC)cccc2c1Nc1ccc2c(c1)OCCO2`, the inhibition was 2.45% (inactive).

`O=C(Nc1nc2cc3c(cc2s1)OCCO3)c1ccc(N2C(=O)CCC2=O)cc1`: the inhibition is 0.52% (inactive).

As to `O=C(O)c1cc2c(cc1Br)OCCCO2`, the inhibition was -43.7% (inactive).

For the compound `COc1ccc(OC)c(NC(=O)c2cccnc2Sc2ccccc2)c1`, the inhibition is -17.3% (inactive).

As to `CC1CC(C)CN(CCOc2ccc(Br)cc2)C1` (stereo unspecified), the inhibition is -2.12% (inactive).

In the case of `CC(C)(C)C(=O)N1CCC[C@H]1C(O)(c1ccccc1)c1ccccc1`, the inhibition is -4.15% (inactive).

Consider `OC(CNCc1ccccn1)c1ccccc1` (stereo unspecified), for which the inhibition was -7.85% (inactive).

As to `COc1cccc(NC2=CC(=O)CC(C)(C)C2)c1`, the inhibition is -33.9% (inactive).

Regarding `S=c1[nH]nc(Nc2ccc(Cl)cc2)s1`, the inhibition was 11.5% (inactive).

Turning to `Clc1ccc(Nc2ccc(Cl)nn2)cc1`, the inhibition is -4.12% (inactive).

For `Clc1cc(Cl)cc(Nc2ncnc(-n3cccc3)n2)c1`, the inhibition was 12.9% (inactive).

With `COC(=O)C1=C(Nc2cc(Cl)cc(Cl)c2)CSC1`, the inhibition is 5.27% (inactive).

As to `CCc1nc2c(c(=O)c3ccccc3n2C)c(=O)n1C1CCCCCC1`, the inhibition is 11% (inactive).

With `O=C(Nc1ccncc1)c1cccc2ccccc12`, the inhibition was 7% (inactive).

For `Cc1nc(NC(=O)Nc2ccc(Cl)cc2)sc1C`, the inhibition is 2.28% (inactive).

In the case of `N#CC(C#N)=C1C=C2C=C(N3CCCCC3)CCC2CC1` (stereo unspecified), the inhibition is 0.1% (inactive).

`N#CC(C#N)=C1C=C2C=C(N3CCCCCC3)CCC2CC1` (stereo unspecified): the inhibition is 10.6% (inactive).

Regarding `O=C1c2ccccc2C(=O)c2cc(S(=O)(=O)Nc3ccccc3)ccc21`, the inhibition was 9.48% (inactive).

With `O=C(Nc1ccc(Cl)cc1)OCc1cn(-c2ccccc2)nn1`, the inhibition is 6.64% (inactive).

For `CCSc1nnc(-c2cc(Br)ccc2N=Cc2c(C)[nH]n(-c3ccccc3)c2=O)c(=O)[nH]1`, the inhibition was 0.47% (inactive).

For the compound `Cc1ccccc1-c1n[nH]c(=S)n1/N=C/c1c(C)nn(-c2ccccc2)c1C`, the inhibition was 6.29% (inactive).

For the compound `Cc1nn(-c2ccccc2)c(C)c1/C=N/n1c(-c2ccccc2Br)n[nH]c1=S`, the inhibition is -1.13% (inactive).

Take `CCOc1ccc(Oc2c(/C=N/NC(N)=O)c(C)nn2-c2ccccc2)cc1`: the inhibition was 3.82% (inactive).

With `C=CCSc1nnc(-c2ccccc2N=Cc2c(C)[nH]n(-c3ccccc3)c2=O)c(=O)[nH]1`, the inhibition is 56.2% (inactive).

As to `Cc1nn(-c2ccccc2)c(C)c1/C=N/O`, the inhibition is 4.53% (inactive).
